About 17,000 (5.5%) of roughly 310,000 compounds were called active. About 11% were inconclusive and are not listed. Calls follow the shape of the dose curve; as a rule, active = well fitted inhibition curve with a large enough effect; inconclusive = small, poorly fitted or top-dose-only effect, or effect the other way; inactive = no such curve, though single readings can be large or run the other way. What follows is part of a selection rich in actives, with near analogues and random picks from the rest. Entries that show only a call come without a potency.
Potency is read from the fitted curve at half-maximal effect.

Chain of Nuclear receptor ROR-gamma (Mus musculus) (P51450 whole entry, looked up, the tested form may be a part): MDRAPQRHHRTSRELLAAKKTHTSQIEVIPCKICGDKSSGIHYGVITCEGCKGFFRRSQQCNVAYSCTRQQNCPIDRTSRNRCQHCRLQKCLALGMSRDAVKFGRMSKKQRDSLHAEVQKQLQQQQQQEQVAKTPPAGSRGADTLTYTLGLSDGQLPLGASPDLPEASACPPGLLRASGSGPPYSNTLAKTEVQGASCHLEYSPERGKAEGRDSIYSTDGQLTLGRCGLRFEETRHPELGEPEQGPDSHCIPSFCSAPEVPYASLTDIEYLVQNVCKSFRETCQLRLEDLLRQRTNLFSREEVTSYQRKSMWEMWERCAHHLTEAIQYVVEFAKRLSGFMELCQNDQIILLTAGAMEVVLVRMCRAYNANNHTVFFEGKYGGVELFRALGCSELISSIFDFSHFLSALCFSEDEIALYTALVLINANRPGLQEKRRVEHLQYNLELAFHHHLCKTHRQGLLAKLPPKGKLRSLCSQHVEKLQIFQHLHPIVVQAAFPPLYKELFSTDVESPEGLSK

The assay concerns the target Nuclear receptor ROR-gamma (Mus musculus) (UniProt P51450). Put plainly: qHTS for inhibitors of ROR gamma transcriptional activity. Also: nearly all actives have a fitted effect of over 60% in size. As to conditions: Drosophila S2 Gal4-RORgamma UAS-luciferase reporter, 20 h; series mostly up to 53.6 µM. A digest of the protocol: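 A Gal4/UAS one-hybrid system in insect cells: metallothionein-promoter Gal4–ROR gamma fusion plus Photinus luciferase reporter. Copper sulfate 700 uM final, 20 hr ambient incubation, luminescent detection after 10 min with reagent.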
For orientation: qHTS replaces the single test concentration by a dilution series.
Take `Cc1ccc(NC(=O)NC(=O)c2ccccc2)cc1F`: the activity change, negative = inhibition is 8.25% [at 1.91 µM] (inactive). Regarding `CCN1CCN(C2CCCCC2NS(=O)(=O)c2ccc(Cl)cc2)CC1` (configuration not stated), the Potency result is “inactive”. The same measure, in the same setting: under `CCc1cc(-c2nnc(SCC(=O)NC3CC3)n2C)cs1` stands “inactive”.

For `O=C(Nc1ccn(Cc2ccccc2)n1)c1n[nH]c([N+](=O)[O-])c1Cl`, the Potency is 7.08 µM (active). As to `COc1ncnc2sc3c(c12)CCCC3`, the Potency result is “inactive”.

Consider `O=C(/C=C/c1ccccc1[N+](=O)[O-])OC1CCCCC1=O` (configuration not stated), for which the Potency entry is “inactive”. Same read-out and setting: under `CCc1ccc(Oc2coc3cc(O)ccc3c2=O)cc1` stands “inactive”; under `N=C1/C(=C/c2cccn2-c2cccc([N+](=O)[O-])c2)C(=O)N=C2SC=CN12`, 5.01 µM (active).

On to `CCOC(=O)c1cc2c(nc1NC(=S)Nc1ccccc1)CC(C)(CC)OC2` (configuration not stated), for which the Potency is 3.55 µM (active). The same measure, in the same setting: as for `CCCCOc1ccc(C(=O)NCc2ccncc2)cc1`, the entry is “inactive”; as for `O=C(/C=C/c1ccccc1)Nc1nnc(SCC(=O)c2ccc3ccccc3c2)s1`, “inactive”. As for `COc1cc(OC)c(NC(=O)c2ccc(Br)o2)cc1Cl`, the Potency result was “inactive”. Same read-out and setting: as for `O=C(CNC(=O)Cc1ccccc1)N=Nc1c(O)[nH]c2ccc(Br)cc12`, the entry is “inactive”; as for `O=C(N/N=C/c1ccc([N+](=O)[O-])cc1)c1c[nH]c2ccccc12`, “inactive”. Still for that read-out and setting: as for `COC(=O)c1ccccc1NC(=S)NC(=O)c1ccccc1F`, the figure is 12.6 µM (active); as for `CSC(=S)N/N=C/c1c[nH]c2ccccc12`, 0.398 µM (active); as for `COc1ccc2cc(C(=O)O)n(CC(=O)c3ccccc3)c2c1`, “inactive”. Take `O=C1/C(=C/c2ccc(F)cc2)SC(=S)N1CCCC(=O)N1CCCCC1CCO` (configuration not stated): the Potency result was “inactive”. On the same count and under the same terms, as for `O=C(CN(C(=O)c1nsc(Cl)c1Cl)c1cccc(F)c1)NC1CCCC1`, the entry is “inactive”; as for `Cc1cccc(NC(=S)NC(=O)c2ccc(Br)o2)c1`, 2.82 µM (active).

`O=S(=O)(Nc1ccccc1Cl)c1cccc2nsnc12`: the Potency entry was “inactive”. With `COCCCn1c(SCC(=O)NC2CCCC2)nnc1-c1ccccc1`, the Potency result was “inactive”. On the same count and under the same terms, as for `Nc1nnn(CC(=O)N/N=C/c2ccc(O)cc2)n1`, the entry is “inactive”; as for `Cc1ccc(C(=O)N2CCC(n3nccc3NC(=O)Nc3cccc(F)c3)CC2)cn1`, “inactive”.

On to `CN(CCc1ccccn1)C1CCCN(S(=O)(=O)c2ccccc2Cl)C1` (configuration not stated), for which the Potency entry was “inactive”. Still for that read-out and setting: as for `CCN1N=C(c2ccccc2)CCC1=O`, the entry is “inactive”. As to `CC1(C)C2CC=C(/C=N/NC(=O)c3ccc(Cl)cc3)C1C2` (configuration not stated), the Potency is 12.6 µM (active). As to `C/C(=N\NC(=O)c1cccnc1)c1ccc(-c2ccccc2)cc1`, the Potency entry is “inactive”. Consider `CNC(=O)C1CCN(S(=O)(=O)c2c(C)noc2/C=C/c2cccc(C)c2)CC1`, for which the Potency entry was “inactive”. On the same count and under the same terms, under `Cc1ccc(CNC(=O)Cc2cn(C)c3ccccc23)cc1` stands “inactive”; under `O=C(Nc1ccn(Cc2ccccc2)n1)c1cccc(F)c1`, “inactive”. Regarding `Cc1ccc(C(=O)Nc2nnc(C3=COCCO3)o2)cc1C`, the Potency was 0.282 µM (active).

Take `CCc1ccc(NC(=O)C(=O)NNC(=O)c2cccs2)cc1`: the Potency result is “inactive”. On the same count and under the same terms, as for `Cc1ccc(S(=O)(=O)N2CCN(C(=O)N3CCOCC3)CC2)c(C)c1`, the entry is “inactive”; as for `CNC(=O)c1ccsc1NC(=O)c1ccc(S(=O)(=O)N2CCOCC2)cc1`, “inactive”.

For the compound `C=CCNC(=O)COc1coc(CN2CCN(Cc3ccccc3)CC2)cc1=O`, the Potency result is “inactive”. Still for that read-out and setting: under `CCN1CC=C2C(C#N)=C(N)C(C#N)(C#N)[C@H](c3ccoc3)[C@H]2C1` stands “inactive”. Still for that read-out and setting: under `O=C(NCCCN1CCCCC1)C1CC(=O)N(CCc2ccccc2)C1` (configuration not stated) stands “inactive”; under `CC1(C)CCCC2=C1CC1C(=O)N(c3ccccc3)C(=O)C1C2` (configuration not stated), “inactive”. Still for that read-out and setting: under `O=C(Nc1cccnc1Cl)c1cc(-c2ccccc2O)on1` stands “inactive”; under `Cc1cccc(NS(=O)(=O)c2ccc(C(=O)NCC(C)(C)N3CCOCC3)cc2)c1C`, “inactive”.

Turning to `COc1ccc(/C=C2\SC(=N)N(c3ccc(F)cc3)C2=O)cc1`, the Potency result was “inactive”. As to `COc1ccc(C(=O)NNS(=O)(=O)c2ccc(C)cc2)cc1`, the Potency result is “inactive”. Still for that read-out and setting: as for `Nc1nonc1-n1nnc(C(=O)N/N=C/c2cc(Br)ccc2O)c1CSC1=NCCS1`, the figure is 3.16 µM (active); as for `O=S(=O)(c1ccccc1)c1nc(Cc2ccccc2)oc1N1CCOCC1`, “inactive”. Same read-out and setting: under `COc1ccc(NC(=O)CCC(=O)Nc2nnc(C3CCCCC3)s2)cc1` stands “inactive”; under `O=c1nc(N/N=C/c2ccco2)cn[nH]1`, “inactive”; under `Cc1ccccc1NC(=O)C1CCN(C(=O)NC2CCCCC2)CC1`, “inactive”. Still for that read-out and setting: as for `CSc1cccc(NC(=S)N(Cc2ccccc2)Cc2ccccn2)c1`, the figure is 6.31 µM (active); as for `CCOC(=O)CNc1nc(Cl)nc(Nc2ccc(OC)cc2OC)n1`, “inactive”. As for `Cc1ccc(C(=O)NCC(=O)NCc2cc(=O)n(C)c(=O)n2C)cc1`, the Potency entry was “inactive”. The same measure, in the same setting: as for `COc1cccc(CNC(=O)c2nnn(CC(=O)Nc3cc(C)ccc3C)c2N)c1`, the entry is “inactive”; as for `CC(=O)Nc1cccc(OCC(=O)/C=C2\N(C)c3ccccc3C2(C)C)c1`, 7.08 µM (active). In the case of `CC(=O)NCC(=O)N1CCCC(C(=O)c2ccc3c4c(cccc24)CC3)C1` (configuration not stated), the Potency entry is “inactive”. Regarding `Cc1nn(-c2ccccc2)c(Cl)c1/C=C/C(=O)c1ccc(O)cc1`, the Potency entry was “inactive”. The same measure, in the same setting: as for `Cc1ccc(S(=O)(=O)Nc2ccc3ncccc3c2)cc1`, the entry is “inactive”; as for `COc1ccc(-n2cnnc2SCC(=O)Nc2cccc(S(N)(=O)=O)c2)cc1`, “inactive”. The same measure, in the same setting: as for `N#C/C=C/N1CCN(Cc2ccc3c(c2)OCO3)CC1`, the entry is “inactive”; as for `COc1ccccc1C(=O)Nc1cccc(C(=O)N2CCOCC2)c1`, “inactive”. Consider `O=C(c1ccc(Br)o1)N1CCN(CCOc2ccccc2)CC1`, for which the Potency result was “inactive”.

On to `CCC(=O)Nc1nc2ccccc2n1Cc1ccccc1C`, for which the Potency was 2 µM (active).

Regarding `CCc1nnc(NS(=O)(=O)c2ccc(N=Cc3c(C)[nH]n(-c4ccc(C)cc4)c3=O)cc2)s1`, the Potency result is “inactive”. On to `COCCNC(=O)COc1ccc(N(C)S(=O)(=O)c2ccc3ccccc3c2)cc1`, for which the Potency entry is “inactive”. As to `COc1ccc2cc(S(=O)(=O)Nc3ccccn3)ccc2c1`, the Potency entry is “inactive”. `COc1cc(C(=S)N2CCOCC2)cc(OC)c1OC(=O)c1ccc([N+](=O)[O-])cc1[N+](=O)[O-]`: the activity change, negative = inhibition is -8.5% [at 1.91 µM] (inactive). Consider `O=C(NCCN1CCOC1=O)C1CCC(=O)N(CCc2ccc(Cl)cc2)C1` (configuration not stated), for which the Potency entry is “inactive”. For the compound `O=C(Nc1ccc2oc(-c3ccccc3F)nc2c1)c1ccco1`, the Potency entry is “inactive”. Same read-out and setting: as for `N#CC1=C(SCc2ccc(C#N)cc2)N=C(N)C(c2nc(-c3ccccc3)cs2)C12CCCCC2` (configuration not stated), the figure is 11.2 µM (active); as for `COC(=O)c1ccc(CNC(=O)C2CCC(=O)N(Cc3cccc(F)c3)C2)cc1` (configuration not stated), “inactive”; as for `CCOc1ccccc1N=C1NC(=O)CS1`, “inactive”.

For the compound `Cc1cc(C)c(OCC(=O)N/N=C/c2ccco2)c(C)c1`, the Potency entry is “inactive”. On to `Cc1ccc(NC(=O)c2oc(=O)c3ccccc3c2-c2ccccc2)c(C)c1`, for which the Potency result is “inactive”.

Consider `O=C(NC1CC1)C(Cc1ccccc1)NS(=O)(=O)c1ccccc1F` (configuration not stated), for which the Potency result is “inactive”. The same measure, in the same setting: as for `COc1ccccc1NC(=O)C1=C(C)Nc2nc3ccccc3n2C1c1cccs1` (configuration not stated), the figure is 11.2 µM (active); as for `O=C(NCc1ccco1)/C(=C/c1ccco1)NC(=O)c1ccccc1`, “inactive”. Consider `COc1ccc(OC)c(NC(=O)C2CCCN2S(=O)(=O)c2cccc3nsnc23)c1` (configuration not stated), for which the Potency entry is “inactive”. Still for that read-out and setting: under `O=C(N/N=C/c1ccccc1O)/C(=C/c1ccccc1)CCO` stands 1.12 µM (active); under `C[C@H](NC(=O)C1CCN(S(=O)(=O)c2ccccc2)CC1)C(=O)NCc1ccccc1`, “inactive”; under `COc1ccc(CNS(=O)(=O)c2ccc(-c3cnc(C4CC4)o3)cc2)cc1`, “inactive”.

Turning to `Cc1cc(-c2nnc(SCC(=O)Nc3ccc(F)cc3)n2N)n[nH]1`, the Potency result is “inactive”.

For `CC(=O)N/N=C(\C)c1ccc(Br)cc1Br`, the Potency was 10 µM (active). On the same count and under the same terms, as for `O=C(NC(=S)Nc1ccc(Cl)cc1Cl)C1CC1`, the figure is 5.01 µM (active). In the case of `CCn1c(SCC(=O)NC2CC2)nnc1-c1ccccn1`, the Potency result was “inactive”. Same read-out and setting: under `O=c1[nH]cnc(O)c1C(c1ccc(F)cc1)c1c(O)nc[nH]c1=O` stands “inactive”; under `COCCCn1c(Cc2csc(Nc3cccc(Cl)c3)n2)nnc1SCC(=O)OC1CCCCC1`, 11.2 µM (active). Turning to `O=C1CCCC2=C1C(c1ccccc1)n1c(s/c(=C/c3cccc(F)c3)c1=O)=N2` (configuration not stated), the Potency entry was “inactive”.

Consider `CCN(C(=O)Cc1c(C(=O)O)n(CC)c2ccccc12)c1ccccc1C`, for which the Potency entry was “inactive”. For the compound `CC(=O)c1ccc2c(c1)OCCOCCOc1ccc(C(C)=O)cc1OCCOCCO2`, the Potency result was “inactive”. The same measure, in the same setting: as for `Cc1cc(NC(=O)CSc2nnnn2-c2ccc(F)cc2)no1`, the entry is “inactive”. Take `COc1cc(-c2c(-c3ccc4c(c3)OCO4)noc2C)ccc1F`: the Potency entry was “inactive”. For `CCOc1ccc(N(CC)S(=O)(=O)c2cccc3nsnc23)cc1`, the Potency entry is “inactive”.

As for `CCOC(=O)C1=C(c2ccccc2)NC(=O)NC1c1cc(OC)c(OC)cc1OC` (configuration not stated), the Potency result was “inactive”.

As for `Cc1nn(Cc2ccccc2)c(C)c1NS(=O)(=O)c1ccccc1`, the Potency result is “inactive”. On the same count and under the same terms, as for `COc1ccc(/C=N/NC(=O)C2CC2)c(OC)c1OC`, the entry is “inactive”; as for `COc1ccc(N2CCN(CCNC(=O)Nc3cc(Cl)ccc3Cl)CC2)cc1`, “inactive”. For the compound `CCc1ccccc1NC(=S)N(CCN1CCCCCC1)Cc1ccco1`, the Potency is 17.8 µM (active).

Regarding `COc1ccc(OCC(=O)Nc2ccc(NC(=O)c3ccco3)c(C)c2)cc1`, the Potency result is “inactive”. `Cc1cc(Cl)c(S(=O)(=O)NCc2cccnc2)cc1OCC(N)=O`: the Potency result was “inactive”. Still for that read-out and setting: as for `CC(NC(=O)Cn1cc(C(F)(F)F)cc(Cl)c1=O)c1ccccc1` (configuration not stated), the entry is “inactive”; as for `Cc1ccccc1NC(=S)N(CCCN1CCOCC1)Cc1cccs1`, “inactive”; as for `Cc1ccc(CNC(=O)[C@@H](NC(=O)Cc2ccccc2)C(C)C)cc1`, “inactive”. Still for that read-out and setting: as for `Cc1cccc(NC(=O)CCN2CC(C)CC(C)C2)c1` (configuration not stated), the entry is “inactive”. Same read-out and setting: under `NC(=O)N1CCc2ccccc21` stands “inactive”.

As to `Cc1cccc(OCC(=O)Nc2ccccc2F)c1`, the Potency entry was “inactive”. Turning to `O=C(NCCCc1ccccc1)C(=O)c1c[nH]c2ccccc12`, the Potency result is “inactive”. Consider `COc1cccc(CNC(=O)C2CCCN(c3ncnc4c3nc3n4CCCCC3)C2)c1` (configuration not stated), for which the Potency entry was “inactive”. The same measure, in the same setting: as for `COc1cc(OC)c(C(=O)NC2CCCCCC2)cc1OC`, the entry is “inactive”.

(Values after PubChem BioAssay AID2551 (National Center for Advancing Translational Sciences (NCATS), 2010).)
